Measured potencies and affinities stand elsewhere. Calls of active or inactive are those of the source.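 Rule for the calls: active = fitted half-maximal dose no more than twice the top valid tested dose, for compounds that lower signal; inconclusive = fit invalid, or curve flat with activity between -70 and -30; inactive = potency past limit, curve flat within ±30, or signal increasing.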
molecular target: NAD-dependent protein deacylase sirtuin-5, mitochondrial (Homo sapiens) (UniProt Q9NXA8); assay: blockers of sirtuin-5 peptide desuccinylation – biochemical, fluorescence imaging, cherry-pick, set 6, dose response (AID 720597); conditions: Purified SirT5, succinyl-peptide-AMC/trypsin fluorescence; series mostly up to 15 µM;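 note: lower AMC signal can also come from blocking the trypsin step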
Sequence (Q9NXA8 whole entry, looked up): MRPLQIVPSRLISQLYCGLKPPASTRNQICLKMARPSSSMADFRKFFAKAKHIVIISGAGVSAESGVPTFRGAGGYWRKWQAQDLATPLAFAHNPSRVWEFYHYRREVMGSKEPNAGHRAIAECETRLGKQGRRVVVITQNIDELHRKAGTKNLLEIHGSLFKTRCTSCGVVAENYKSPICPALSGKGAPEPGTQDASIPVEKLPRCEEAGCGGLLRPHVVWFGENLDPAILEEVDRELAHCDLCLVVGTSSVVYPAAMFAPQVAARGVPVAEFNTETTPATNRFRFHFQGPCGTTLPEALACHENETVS

outcome, inactive:
C[C@@H]1CN([C@@H](C)CO)C(=O)c2cc(NC(=O)Nc3ccc(F)cc3)ccc2O[C@@H]1CN(C)S(=O)(=O)c1ccc(Cl)cc1
COc1ccc(S(=O)(=O)Nc2ccc3c(c2)CC(=O)N([C@@H](C)CO)C[C@@H](C)[C@H](CN(C)CC2CCCCC2)O3)cc1
CNC[C@H]1Oc2ccc(NC(=O)Nc3ccc(F)cc3)cc2CC(=O)N([C@@H](C)CO)C[C@H]1C
COc1cccc(NC(=O)N2CC(=O)N3[C@H](C2)[C@H](c2ccc(C#CCC4CCCC4)cc2)[C@@H]3CO)c1
C[C@@H]1CN([C@@H](C)CO)C(=O)c2cc(NS(=O)(=O)c3ccccc3)ccc2O[C@@H](C)CCCCO[C@@H]1CN(C)Cc1ccc(C(F)(F)F)cc1
C[C@@H]1CN([C@@H](C)CO)C(=O)c2cc(NS(=O)(=O)c3ccc(Cl)cc3)ccc2O[C@@H](C)CCCCO[C@@H]1CN(C)C(=O)Nc1ccc(C(F)(F)F)cc1
C[C@H]1CN([C@@H](C)CO)S(=O)(=O)c2ccc(C#CC(C)(C)O)cc2O[C@H]1CN(C)Cc1ccc(-c2ccccc2)cc1
C[C@H]1CN([C@@H](C)CO)C(=O)c2ccccc2-c2ccccc2CO[C@@H]1CN(C)Cc1cccc(C(F)(F)F)c1
Cc1ccc(S(=O)(=O)N(C)C[C@@H]2OCCCC[C@H](C)Oc3ccc(NS(=O)(=O)c4ccc(Cl)cc4)cc3C(=O)N([C@@H](C)CO)C[C@@H]2C)cc1
C[C@H]1CN([C@@H](C)CO)C(=O)c2cc(-c3ccc(C#N)cc3)cnc2O[C@@H]1CN(C)C(=O)Nc1ccc(C(F)(F)F)cc1
COc1ccc(S(=O)(=O)Nc2ccc3c(c2)C(=O)N([C@@H](C)CO)C[C@H](C)[C@@H](CN(C)S(=O)(=O)c2ccccc2)OCCCC[C@@H](C)O3)cc1
COc1cccc(S(=O)(=O)N(C)C[C@@H]2Oc3ncc(-c4cccc(C(F)(F)F)c4)cc3C(=O)N([C@H](C)CO)C[C@@H]2C)c1
COc1ccc(NC(=O)N(C)C[C@H]2Oc3cc(C#CCC(C)C)ccc3S(=O)(=O)N([C@@H](C)CO)C[C@@H]2C)cc1
C[C@H](CO)N1C[C@H](C)[C@H](CN(C)Cc2cccc(F)c2)Oc2ncc(C#C[C@@H](C)O)cc2C1=O
O=S(=O)(c1ccc(F)cc1)N1CCCCN2[C@H](CO)[C@@H](c3ccc(-c4ccccc4F)cc3)[C@H]2C1
C[C@@H]1CCCCO[C@@H](CN(C)CC2CCCCC2)[C@H](C)CN([C@H](C)CO)C(=O)c2cc(NC(=O)CCCCCC(=O)Nc3ccccc3N)ccc2O1
O=C(NC1CCCCC1)[C@@H]1[C@@H](CO)[C@@H]2Cn3c(cccc3=O)[C@H]1N2CC1CCCCC1
COc1cccc(S(=O)(=O)N(C)C[C@H]2Oc3cc(C4=CCCC4)ccc3S(=O)(=O)N([C@@H](C)CO)C[C@H]2C)c1
CCCC#Cc1ccc2c(c1)O[C@@H](CN(C)C(=O)c1ccccc1F)[C@@H](C)CN([C@H](C)CO)S2(=O)=O
CC(C)CC#Cc1ccc2c(c1)O[C@H](CN(C)C(=O)CC1CC1)[C@@H](C)CN([C@@H](C)CO)S2(=O)=O
C[C@@H]1CN([C@H](C)CO)S(=O)(=O)c2ccc(C#Cc3ccc(F)cc3)cc2O[C@H]1CN(C)C(=O)NC1CCCCC1
Cc1ccc(S(=O)(=O)Nc2ccc3c(c2)C(=O)N([C@@H](C)CO)C[C@@H](C)[C@H](CN(C)Cc2ccc(C(F)(F)F)cc2)OCCCC[C@@H](C)O3)cc1
C[C@H](CO)N1C[C@H](C)[C@@H](CN(C)Cc2ccccc2)Oc2ccc(N(C)C)cc2C1=O
C[C@@H]1CN([C@H](C)CO)S(=O)(=O)c2ccc(-c3cccc(F)c3)cc2O[C@@H]1CN(C)S(=O)(=O)c1ccc(F)cc1
C[C@@H]1CN([C@H](C)CO)S(=O)(=O)c2ccc(/C=C/c3ccccc3)cc2O[C@H]1CN(C)C(=O)NC1CCCCC1
C[C@@H]1CN([C@H](C)CO)C(=O)c2cc(NC(=O)CCC(F)(F)F)ccc2O[C@@H](C)CCCCO[C@@H]1CN(C)Cc1ccc(C(F)(F)F)cc1
O=C(NCC[C@H]1CC[C@H](NS(=O)(=O)c2cccc(F)c2)[C@H](CO)O1)C1CCOCC1
C[C@H](CO)N1C[C@H](C)[C@H](CN(C)S(=O)(=O)c2ccc(F)cc2)Oc2cc(C3=CCCCC3)ccc2S1(=O)=O
C[C@H]1CN([C@@H](C)CO)S(=O)(=O)c2ccc(C#Cc3cccc(F)c3)cc2O[C@H]1CN(C)S(=O)(=O)c1ccccc1F
Cc1ccc(S(=O)(=O)N(C)C[C@H]2OCCCC[C@@H](C)Oc3ccc(NS(=O)(=O)c4ccc(F)cc4)cc3C(=O)N([C@@H](C)CO)C[C@H]2C)cc1
O=C(Nc1ccc2c(c1)OCO2)N[C@H]1CC[C@H](CCNC(=O)C2CC2)O[C@@H]1CO
C[C@@H]1CN([C@H](C)CO)S(=O)(=O)c2ccc(C#Cc3cccc(F)c3)cc2O[C@H]1CN(C)S(=O)(=O)c1ccccc1F
CCN(C[C@H]1[C@@H](c2ccc(-c3ccccc3F)cc2)[C@@H](CO)N1C(C)=O)C(C)=O
C[C@H](CO)N1C[C@H](C)[C@H](CN(C)C(=O)c2ccc3c(c2)OCO3)Oc2cc(/C=C/c3ccccc3)ccc2S1(=O)=O
O=S(=O)(c1cccs1)N1CCCCN2[C@H](CO)[C@H](c3ccc(C4=CCCCC4)cc3)[C@H]2C1
CN(C)CC#Cc1ccc([C@@H]2[C@@H](CO)N3C(=O)CN(C(=O)c4cccc(F)c4)C[C@@H]23)cc1
Cc1ccc(S(=O)(=O)Nc2ccc3c(c2)C(=O)N([C@H](C)CO)C[C@H](C)[C@H](CN(C)Cc2ccc(C(F)(F)F)cc2)OCCCC[C@H](C)O3)cc1
COc1ccc(S(=O)(=O)Nc2ccc3c(c2)C(=O)N([C@H](C)CO)C[C@@H](C)[C@H](CN(C)Cc2ccc(Oc4ccccc4)cc2)O3)cc1
CC(C)OC(=O)N(C)C[C@@H]1OCc2cn(nn2)CCCC(=O)N([C@H](C)CO)C[C@H]1C
